Data as given in the supplement of paper PMC6992640.

Each compound was assayed on UCD52 (cells of a triple-negative basal-like breast cancer xenograft) (assay: cell viability of combination (% of vehicle); higher = less cytotoxic). Settings: 1 µM; 72 h; partner dose: 10 nM.
Method: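 PDX cells were treated for 72 h with each drug at 1 µM plus carfilzomib (10 nM; 100 nM for WHIM2). Luciferase viability is expressed as percent of vehicle.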

| Compound | cell viability of combination |
| --- | --- |
| Cc1cc(C(C#N)c2ccc(Cl)cc2)c(Cl)cc1NC(=O)c1cc(I)cc(I)c1[O-].[Na+] (stereo not given) [Closantel Sodium] + CC(C)C[C@H](NC(=O)[C@H](CCc1ccccc1)NC(=O)CN1CCOCC1)C(=O)N[C@@H](Cc1ccccc1)C(=O)N[C@@H](CC(C)C)C(=O)[C@@]1(C)CO1 [Carfilzomib] | 65.9 |
| CCCCCCCCCCCCCCCC[N+](C)(C)C.[Br-] [Cetrimonium Bromide (CTAB)] + CC(C)C[C@H](NC(=O)[C@H](CCc1ccccc1)NC(=O)CN1CCOCC1)C(=O)N[C@@H](Cc1ccccc1)C(=O)N[C@@H](CC(C)C)C(=O)[C@@]1(C)CO1 [Carfilzomib] | 53.1 |
| CCCCCCCCCCCCCCCC[n+]1ccccc1.[Cl-] [Cetylpyridinium Chloride] + CC(C)C[C@H](NC(=O)[C@H](CCc1ccccc1)NC(=O)CN1CCOCC1)C(=O)N[C@@H](Cc1ccccc1)C(=O)N[C@@H](CC(C)C)C(=O)[C@@]1(C)CO1 [Carfilzomib] | 48.1 |
| CCCCCCCCCCCC[N+](C)(C)CCOc1ccccc1.[Br-] [Domiphen Bromide] + CC(C)C[C@H](NC(=O)[C@H](CCc1ccccc1)NC(=O)CN1CCOCC1)C(=O)N[C@@H](Cc1ccccc1)C(=O)N[C@@H](CC(C)C)C(=O)[C@@]1(C)CO1 [Carfilzomib] | 57.1 |
| Cc1cc(C(C#N)c2ccc(Cl)cc2)c(Cl)cc1NC(=O)c1cc(I)cc(I)c1O (stereo not given) [Closantel] + CC(C)C[C@H](NC(=O)[C@H](CCc1ccccc1)NC(=O)CN1CCOCC1)C(=O)N[C@@H](Cc1ccccc1)C(=O)N[C@@H](CC(C)C)C(=O)[C@@]1(C)CO1 [Carfilzomib] | 65.7 |
